# The list is not random: actives were taken first. Their share in the collection is about 0.48%.
# LGR2 antag = blocks bursicon-induced cAMP signaling via Drosophila LGR2. HEK293 LGR2, CRE-luciferase, bursicon-stimulated, 4 h. inhibition, % at 9.99 µM. 380,000 tested, 0.35% active;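 active means drop in luminescence signal, shown as inhibition above about 50% in the replicate tests, limit read from the data, passing the limit was not always enough; inconclusive means probably only some replicates passing the limit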;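 further: agonist challenge used bursicon conditioned medium at about half maximal strength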
# NCOA3 inh = human NCOA3 inhibition. 360,000 tested, 0.17% active. HEK293 GAL4-SRC3 luciferase reporter, luminescence. inhibition, % at 3.6 µM. Q9Y6Q9. AID 588352;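 active means inhibition above a per-campaign cutoff, the mean of all compounds plus 3 SD, cut at about 60% in these data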;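 further: 0% = DMSO-treated cells and 100% = gossypol-treated cells at 36 µM; higher means less SRC3-driven luciferase light from the GAL4 reporter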
# NR5A2 inv ag = NR5A2 inverse agonism in reporter assay. HEK293T StAR-luciferase reporter, LRH-1 transfected, 24 h. inhibition, % at 3.6 µM. 360,000 tested, 0.13% active. AID 602396;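 active means inhibition above the mean inhibition of all tested compounds plus 3 SD, cut at about 73% in these data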;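 further: 0% = DMSO wells and 100% = reporter-only cells lacking LRH-1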
# NCOA2 inhibitor = human SRC2 (NCOA2) inhibition. Q15596. HEK293 GAL4-SRC2 luciferase reporter, luminescence. inhibition, % at 9 µM. 370,000 tested, 0.17% active;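 active means inhibition above the mean inhibition of all tested compounds plus 3 SD, set per campaign, cut at about 52% in these data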;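 further: 0% = DMSO treated cells and 100% = cells given Gossypol at 36 µM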
# NCOA1 inh = inhibitors of human steroid receptor coactivator 1 (SRC1) | Q15788 | HEK293 GAL4-SRC1 luciferase reporter, luminescence | inhibition, % at 3.6 µM | 360,000 tested, 0.12% active | AID 588354;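 active means inhibition above the campaign mean plus 3 SD, with each screening campaign given its own cutoff, cut at about 60% in these data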;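 further: 0% = DMSO treated cells and 100% = gossypol at 36 µM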
# Target sequence (Q15788 whole entry, looked up, the tested form may be a part): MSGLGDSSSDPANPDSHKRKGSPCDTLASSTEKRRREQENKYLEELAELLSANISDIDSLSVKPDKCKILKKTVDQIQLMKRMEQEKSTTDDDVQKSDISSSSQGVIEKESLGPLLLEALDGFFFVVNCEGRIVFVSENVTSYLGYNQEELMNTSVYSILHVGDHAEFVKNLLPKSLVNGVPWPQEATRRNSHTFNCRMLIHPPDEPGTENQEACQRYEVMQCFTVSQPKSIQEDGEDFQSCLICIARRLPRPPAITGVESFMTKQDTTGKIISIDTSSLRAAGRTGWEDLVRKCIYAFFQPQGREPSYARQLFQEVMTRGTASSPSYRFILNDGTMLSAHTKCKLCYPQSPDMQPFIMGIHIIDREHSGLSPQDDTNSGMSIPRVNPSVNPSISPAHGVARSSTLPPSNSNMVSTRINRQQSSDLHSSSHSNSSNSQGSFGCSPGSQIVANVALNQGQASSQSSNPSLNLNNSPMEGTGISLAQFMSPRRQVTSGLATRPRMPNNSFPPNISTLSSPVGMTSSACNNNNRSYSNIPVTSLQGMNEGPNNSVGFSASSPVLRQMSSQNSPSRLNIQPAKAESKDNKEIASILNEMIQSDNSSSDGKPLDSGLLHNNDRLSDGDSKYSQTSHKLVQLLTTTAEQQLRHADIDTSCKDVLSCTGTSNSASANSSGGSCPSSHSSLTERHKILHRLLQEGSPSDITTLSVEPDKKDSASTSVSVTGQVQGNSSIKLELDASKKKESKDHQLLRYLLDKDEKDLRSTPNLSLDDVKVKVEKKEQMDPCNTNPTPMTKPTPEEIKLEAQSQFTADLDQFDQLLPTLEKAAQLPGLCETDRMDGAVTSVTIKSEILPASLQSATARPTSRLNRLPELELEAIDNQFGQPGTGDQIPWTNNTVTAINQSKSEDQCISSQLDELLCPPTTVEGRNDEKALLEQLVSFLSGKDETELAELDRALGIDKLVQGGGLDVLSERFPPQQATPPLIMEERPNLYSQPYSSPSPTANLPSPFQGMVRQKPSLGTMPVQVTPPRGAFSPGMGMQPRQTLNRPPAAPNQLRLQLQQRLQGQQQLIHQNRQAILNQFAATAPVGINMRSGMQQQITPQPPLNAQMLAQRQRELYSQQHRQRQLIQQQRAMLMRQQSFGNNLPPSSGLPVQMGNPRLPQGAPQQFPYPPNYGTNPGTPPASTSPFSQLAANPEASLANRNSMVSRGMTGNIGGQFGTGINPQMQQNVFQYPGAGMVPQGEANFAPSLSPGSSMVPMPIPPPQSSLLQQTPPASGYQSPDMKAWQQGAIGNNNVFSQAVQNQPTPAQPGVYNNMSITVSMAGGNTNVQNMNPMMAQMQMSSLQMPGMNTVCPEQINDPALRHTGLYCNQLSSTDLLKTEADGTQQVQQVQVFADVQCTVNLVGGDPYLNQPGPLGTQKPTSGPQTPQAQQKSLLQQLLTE
# * marks the source's active call; other numbers are inactive results; ? = inconclusive; . = no result shown.
SMILES,LGR2 antag,NCOA3 inh,NR5A2 inv ag,NCOA2 inhibitor,NCOA1 inh
c1ccc2sc(NN=C3CCCCCC3)nc2c1,55*,-31,-82,-34,-139
O=C1NC(=O)C(c2ccc(F)cc2)N1 (centres undefined),4,89*,89*,6,90*
O=C(N[C@@H]1CC[C@@H](CCNS(=O)(=O)c2ccc(Cl)cc2)O[C@H]1CO)c1cnccn1,1,.,.,.,.
CCC(=O)N1C[C@H](C)[C@@H](OC)CN(C)C(=O)c2cc(NC(=O)NC3CCCC3)ccc2OC[C@@H]1C,14,.,.,.,.
CCOC(=O)C1CCCCN1C(=O)CCc1c(C)nc2cc(-c3ccccc3)nn2c1C (centres undefined),-44,21,0,70*,-2
COc1cccc(N2CCN(c3ncnc4c3cnn4-c3ccc(C)cc3C)CC2)c1,?,79*,64,69*,44
Nc1nc(Nc2ccc(Cl)cc2)nc2ccccc12,.,-70,-133,-31,-70
CN(C)c1ccc(N=Nc2nc3ccccc3n2C)cc1,103*,26,-32,14,-2
Cc1csc(N=Nc2ccc(N(C)C)cc2)[n+]1[O-],75*,-21,-52,14,-11
COC1=CC(=O)c2nc(Cl)ccc2C1=O,80*,59,76*,49,64*
CSc1nnc(NC(=O)c2ccc3c(c2)OCO3)s1,67*,-70,-65,-64,-97
COc1cccc(NC(=O)Nc2cccc(C(=O)O)c2)c1,97*,-26,-72,-25,-38
COc1ccc(CC2C(=O)NC(C)C(=O)N(C)C3Cc4ccc(cc4)Oc4cc(ccc4O)CC(C(=O)NC(C)C(=O)NC(C)C(=O)N2C)N(C)C3=O)cc1 (centres undefined),103*,94*,98*,76*,94*
O=C(O)c1ccc(N/N=C/c2ccc3c(c2)OCO3)cc1,101*,36,-28,56*,16
O=C(CCCc1nc(-c2ccccc2)no1)NC1CCCC1,6,7,3,10,-17
CCCCn1cnc2c(c(-c3ccccc3)c(-c3ccccc3)n2Cc2ccco2)c1=N,.,14,29,-32,14
Cc1[nH]c2ccccc2c1/C=N/Nc1nc2ccccc2[nH]1,100*,-22,-8,-38,-24
Cn1nnnc1Sc1ncnc2scc(-c3cccc(C(F)(F)F)c3)c12,88*,27,-2,46,14
N#C[C@@H]1[C@H](c2ccc(C#Cc3cccc(F)c3)cc2)[C@@H](CO)N1C(=O)C1CCC1,72*,.,.,.,.
CCn1c(N)nc2c1c(=O)n(C)c(=O)n2C,-8,-26,23,5,3
Cc1ccc(-c2noc(CCCC(=O)NC3CCCC3)n2)cc1,13,29,19,53*,5
c1csc(C2=Nn3c(nnc3-c3ccncc3)SC2)c1,.,60,41,43,65*
O=C(/C=C/Nc1ccccc1Br)c1ccccn1,.,59,42,81*,43
COc1cccc(C2=Nn3c(nnc3-c3ccccc3O)SC2)c1,.,12,11,-4,7
Cc1csc(NC(=O)c2ccc(N3CCCC3=O)cc2)n1,90*,-31,-85,14,-23
SMILES,LGR2 antag,NCOA3 inh,NR5A2 inv ag,NCOA2 inhibitor,NCOA1 inh
CCC(=O)Nc1cccc(C(=O)/C=C/c2cc(Br)ccc2OC)c1,.,79*,73*,64*,49
CCOC(=O)c1ccc(-c2ccc(N3C(c4ccsc4)=Cc4ccc(F)cc4C3c3c[nH]c4ccc(C#N)cc34)cc2)cc1F (centres undefined),5,.,20,79*,.
C[C@H](CO)N1C[C@H](C)[C@H](CN(C)C(=O)Nc2ccccc2)Oc2ccc(NC(=O)Nc3ccc4c(c3)OCO4)cc2C1=O,12,.,.,.,.
CC(C)(C)c1ccc(C(=O)O/N=C(\N)c2ccccc2)cc1,91*,82*,69,80*,82*
COCCCOc1cc(NCc2ccccc2)c2ncn(C(C)C)c2c1,17,16,33,-3,3
COc1cccc2c1C(CO)N1C(C#N)C3CC(C(=O)O)C(C1C2)N3C (centres undefined),92*,86*,102*,55*,87*
COc1ccccc1-c1cc2nc(-c3ccccc3)cc(N3CCN(C(=O)c4ccoc4)CC3)n2n1,36,29,36,14,24
COc1ccc(-c2ccc3c(c2)[C@@H]2[C@@H](CCN2S(=O)(=O)c2ccc(F)cc2)[C@H](CO)N3C)cc1,20,.,.,.,.
NCCCNc1nc(N)c([N+](=O)[O-])c(NC2CCCCC2)n1,54*,44,47,-22,38
C[C@H](CO)N1C[C@H](C)[C@@H](CN(C)C(=O)Nc2ccc3c(c2)OCO3)Oc2ccc(NC(=O)CCN3CCOCC3)cc2CC1=O,3,.,.,.,.
CN1CCN(c2ccc(-c3ccc4ccccc4n3)cc2)CC1,102*,80*,74*,76*,79*
COc1ccc(/C=C2\Oc3ccccc3C2=O)cc1,56*,-102,-104,-37,-132
C[C@@H]1CCCCO[C@H](CN(C)S(=O)(=O)c2ccc(Cl)cc2)[C@H](C)CN([C@@H](C)CO)C(=O)c2cc(NC(=O)C3CCCCC3)ccc2O1,9,.,.,.,.
OCCCNc1cc(-c2ccnc(Nc3cccc(Cl)c3)n2)ccn1,102*,87*,96*,65*,86*
Cc1cc(NC2CCCC2)n2nc(C)c(-c3ccccc3)c2n1,-40,-15,17,-20,-43
COc1cccc(C#Cc2ccc3c(c2)[C@H]2[C@H](CCN2C(C)=O)[C@H](CO)N3)c1,6,.,.,.,.
CC(=O)Nc1nc2cc3c(cc2s1)OCCO3,38,-136,-140,-67,-93
O=C(O)CCC(=O)Nc1ccc(N=Nc2ccccc2)cc1,.,0,-6,.,-14
O=C(C[C@@H]1C=C[C@H](NS(=O)(=O)c2ccccc2)[C@H](CO)O1)N1CCC(Cc2ccccc2)CC1,-9,.,.,.,.
CCCC#Cc1cnc2c(c1)C(=O)N([C@@H](C)CO)C[C@H](C)[C@@H](CN(C)Cc1ccc3c(c1)OCO3)O2,-8,.,.,.,.
C[C@H](NC(=O)[C@H]1[C@H](CO)[C@H]2Cn3c(cccc3=O)[C@@H]1N2Cc1cccnc1)c1ccccc1,11,.,.,.,.
O=C(COc1ccccc1[N+](=O)[O-])Nc1ccc(N2CCN(C(=O)c3cccs3)CC2)cc1,75*,42,11,14,20
Cc1ccc(N/C(N)=N/c2nc(C)cc(N3CCCCC3)n2)c(C)c1,67*,25,20,11,9
O=C(/C=C/c1cccs1)c1ccc(N2CCOCC2)cc1,93*,-41,-124,-18,-73
O=C1CCC2S/C(=C/Nc3ccc(C(F)(F)F)cc3)C(=O)N12 (centres undefined),-33,31,10,72*,33
O=S(=O)(N[C@@H]1CC[C@@H](CCn2cc(-c3ccccc3F)nn2)O[C@H]1CO)c1ccc(F)cc1,-5,.,.,.,.
COC(=O)C1=C(C)N(Cc2ccc(C(F)(F)F)cc2)C(=NCC2CC2)NC1c1cccc(Cl)c1 (centres undefined),57*,.,.,-2,.
CN(C(=O)COC(=O)c1nc(Cl)c(Cl)c(Cl)c1Cl)C1CCS(=O)(=O)C1 (centres undefined),103*,-43,-39,-48,-62
CCN1/C(=C\C(=S)Nc2ccccc2)Sc2ccccc21,.,6,7,-16,-17
